The structures appear in SMILES notation. The source holds several records for some structures; these can differ, active in one and inactive in another. Calls of active or inactive are those of the source. The calls were made as follows: active = hit-call score of the fitted dose curve at least 0.9, where 1 is the maximum; inactive = score below 0.9.

Data on 27 molecules can be found in PubChem BioAssay (EPA / NIEHS).

This assay can be described thus: BSK_SAg_PBMCCytotoxicity: PBMC Cytotoxicity Assessment in the BioMAP Diversity Plus: SAg Assay (AID 2283093).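 Also: fitted both ways against DMSO so a hit may be loss or gain of signal.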 Conditions: primary human HUVEC with PBMC. As for the experimental part: BSK_SAg is a cell-based, multiplexed-readout assay that uses umbilical vein endothelium and peripheral blood mononuclear cells, a human vascular primary cell co-culture, with measurements taken at 24 hours after chemical dosing in a 96-well plate.BSK_SAg_PBMCCytotoxicity is an assay component measured in the BSK_SAg assay. It measures Alamar blue related to cell death using Alamar Blue Reduction technology.Data from the assay component BSK_SAg_PBMCCytotoxicity was analyzed into 1 assay endpoint. This assay endpoint, BSK_SAg_PBMCCytotoxicity, was analyzed with bidirectional fitting relative to DMSO as the negative control and baseline of activity. Using a type of viability reporter, gain or loss-of-signal activity can be used to understand changes in the viability. Furthermore, this assay endpoint can be referred to as a secondary readout, because this assay has produced multiple assay endpoints where this one serves a viability function. To generalize the intended target to other relatable targets, this assay endpoint is annotated to the cell cycle intended target family, where the subfamily is cytotoxicity.
The levels of cell surface (or secreted, indicated by the prefix "s") biomarker endpoints were measured by ELISA. Overt cytotoxicity to cells in confluent adherent cultures (all systems other than the BT system) was assessed by measuring total protein levels using sulforhodamine B (SRB) staining in parallel cultures at the time of biomarker measurements, indicated as SRB endpoints. For proliferation assays for adherent cell types, individual cell types are cultured at sub-confluence and relative cell numbers quantified by SRB staining at time points optimized for each system (48 h: 3C and CASM3C systems; 72 h: BT and HDF3CGF systems; 96 h: SAg system). SRB was performed by staining cells with 0.1% SRB after fixation with 10% TCA and reading wells at 560 nm.Viability and proliferation of PBMC (T cells) was quantified by Alamar Blue reduction for the SAg and BT systems. For PBMC viability (referred to as PBMC Cytotoxicity within the assay endpoint names), cells were plated (75,000/well in a 96-well plate) and then chemical samples added for 1 h before addition of activators, SEB and TSST-1 (20 ng/mL final concentration each). Cells were incubated for 90 h. Then, Alamar Blue (20 uL/well) (Invitrogen, Cat DAL1100) was added for 6 h, and the plates were read with a fluorescence microplate reader at 546/580 nm (excitation/emission). For PBMC proliferation, cells were plated and activated as above but incubated for only 16 h prior to addition of Alamar Blue. Plates were read after 6 h.
In the case of `COc1ccc(C(=O)c2ccccc2O)c(O)c1`, the result was inactive. As to `Cc1cc(-n2nc3ccc(Cl)cc3n2)c(O)c(C(C)(C)C)c1`, the result was inactive. For `CCCCCCCCCCC1CO1` (centres undefined), the concentration at half-maximal activity (AC50) (usually the concentration at which the activity in the assay is half-maximal) was 29.5 µM (active). Turning to `CCCCCCCCCCCCCCCCCC[N+](C)(C)C`, the AC50 was 3.16 µM (active). As to `CCCCCCCCCC/C=C/C1CC(=O)OC1=O` (centres undefined), the outcome was inactive.

Turning to `CC[N+](CC)(CC(=O)Nc1c(C)cccc1C)Cc1ccccc1` (tested in a mixture with another compound), the result was inactive. For `Cc1cccnc1`, the outcome was inactive. `C1CN(CCOCCN2CCOCC2)CCO1`: the result was inactive. As to `CC(C)C1OCCN1CCOC(=O)NCCCCCCNC(=O)OCCN1CCOC1C(C)C` (centres undefined), the result was inactive. Turning to `O=C(C(=O)c1ccccc1)c1ccccc1`, the result was inactive. Consider `CCCCC(CC)COC(=O)C=Cc1ccc(OC)cc1` (centres undefined), for which the outcome was inactive and the AC50 is 36.1 µM (active). `CC(C)CC(=O)CC(C)CC(C)C` (centres undefined): the AC50 is 33.3 µM (active). Take `CN(C)CCC(c1ccc(Cl)cc1)c1ccccn1` (centres undefined): the result was inactive. Turning to `Cc1c(C(N)=O)cc([N+](=O)[O-])cc1[N+](=O)[O-]`, the outcome was inactive. For the molecule `Oc1cccc2ccccc12`, the result was inactive.

For `CC[N+](CC)(CC(=O)Nc1c(C)cccc1C)Cc1ccccc1`, the result was inactive. Still for that read-out and setting: under `CCCCCCC(O)CCCCCCCCCCC(=O)OC` (centres undefined) stands “inactive”; under `COc1cc(CNC(=O)CCCC/C=C/C(C)C)ccc1O`, “inactive”; under `CCC[Si](OC(C)=O)(OC(C)=O)OC(C)=O`, “inactive”.

Turning to `O=[N+]([O-])c1cc(S(=O)(=O)Nc2ccccc2)ccc1Nc1ccccc1`, the outcome was inactive. In the case of `COc1ccccc1Oc1c(NS(=O)(=O)c2ccc(C(C)(C)C)cc2)nc(-c2ncccn2)nc1OCCO`, the outcome was inactive. On the same count and under the same terms, under `CN(C)c1ccc(C(c2ccccc2)c2ccc(N(C)C)cc2)cc1` stands “inactive”. As for `CN(C)Cc1cc(C(C)(C)C)c(O)c(C(C)(C)C)c1`, the outcome was inactive and the AC50 is 28.7 µM (active). Take `OC(C(F)(F)F)(C(F)(F)F)C(O)(C(F)(F)F)C(F)(F)F`: the result was inactive.

`CCC(C)=NO`: the outcome was inactive. The same measure, in the same setting: then `Sc1nc2ccccc2s1`, with “inactive”; and `COC(=O)/C=C\C(=O)OC`, with “inactive”.
